{
  "source": "the supplement of paper PMC8728848",
  "binders": {"B1": {"name": "CLECSF8 (Mus musculus), Q9Z2H6 (protein)", "chain": "HYFLRWTRGSVVKLSDYHTRVTCIREEPQPGATGGTWTCCPVSWRAFQSNCYFPLNDNQTWHESERNCSGMSSHLVTINTEAEQNFVTQLLDKRFSYFLGLADENVEGQWQWVDKTPFNPHTVFWEKGESNDFMEEDCVVLVHVHEKWVWNDFPCHFEVRRICKLPGITFNWKPSK"}, "B2": {"name": "IRP60A (Homo sapiens), Q9UGN4 (protein)", "chain": "MWLPWALLLLWVPGCFALSKCRTVAGPVGGSLSVQCPYEKEHRTLNKYWCRPPQIFLCDKIVETKGSAGKRNGRVSIRDSPANLSFTVTLENLTEEDAGTYWCGVDTPWLRDFHDPVVEVEVSVFPASTSMTPASITAAKTSTITTAFPPVSSTTLFAVGATHSASIQEETEEVVNSQLPLLLSLLALLLLLLVGASLLAWRMFQKWIKAGDHSELSQNPKQAATQSELHYANLELLMWPLQEKPAPPREVEVEYSTVASPREELHYASVVFDSNTNRIAAQRPREEEPDSDYSVIRKT"}},
  "experiment_in_all_cases": "glycan array binding signal (z-score within array); higher = stronger binding",
  "details_in_all_cases": "glycan notation: IUPAC condensed, linker removed",
  "key": {"[1]": {"target": "Fuc(a1-2)[Gal(a1-3)]Gal(b1-4)GlcNAc(b1-3)Gal(b1-4)Glc", "outline": "(§1)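 Arrays were curated from the Consortium for Functional Glycomics database, 3228 in total, and kept only where the protein sequence was available. Binding is expressed as a within-array Z-score. This score was averaged across arrays of the same protein sequence at different concentrations or buffers and across linkers, and negative values can be read as non-binding.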"}, "[2]": {"target": "Fuc(a1-3)[Gal(b1-4)]GlcNAc(b1-3)Gal(b1-4)Glc", "outline": "as §1"}, "[3]": {"target": "Gal(b1-4)Glc", "outline": "as §1"}, "[4]": {"target": "Gal(b1-4)GlcNAc(b1-2)Man(a1-3)[Gal(b1-4)GlcNAc(b1-2)Man(a1-6)]Man(b1-4)GlcNAc(b1-4)[Fuc(a1-6)]GlcNAc", "outline": "as §1"}, "[5]": {"target": "Gal(b1-4)GlcNAc(b1-2)Man(a1-3)[Gal(b1-4)GlcNAc(b1-2)Man(a1-6)][GlcNAc(b1-4)]Man(b1-4)GlcNAc(b1-4)[Fuc(a1-6)]GlcNAc", "outline": "as §1"}, "[6]": {"target": "Glc(a1-4)Glc", "outline": "as §1"}, "[7]": {"target": "Glc(a1-6)Glc(a1-4)Glc(a1-4)Glc", "outline": "as §1"}, "[8]": {"target": "Glc(a1-6)Glc(a1-6)Glc(a1-6)Glc(a1-6)Glc(a1-6)Glc(a1-6)Glc(a1-6)Glc", "outline": "as §1"}, "[9]": {"target": "GlcA(b1-3)Gal(b1-4)GlcNAc(b1-3)Gal(b1-4)Glc", "outline": "as §1"}, "[10]": {"target": "GlcNAc(a1-4)Gal(b1-3)[Fuc(a1-2)]Gal", "outline": "as §1"}, "[11]": {"target": "GlcNAc(b1-2)[GlcNAc(b1-4)]Man(a1-3)[GlcNAc(b1-2)[GlcNAc(b1-4)][GlcNAc(b1-6)]Man(a1-6)][GlcNAc(b1-4)]Man(b1-4)GlcNAc(b1-4)GlcNAc", "outline": "as §1"}, "[12]": {"target": "GlcNAc(b1-4)GlcNAc(b1-4)GlcNAc", "outline": "as §1"}, "[13]": {"target": "HexA(a1-3)GalNAc4S(b1-4)IdoA(a1-3)GalNAc4S(b1-4)IdoA(a1-3)GalNAc4S(b1-4)IdoA(a1-3)GalNAc4S(b1-4)IdoA(a1-3)GalNAc4S(b1-4)IdoA(a1-3)GalNAc4S(b1-4)IdoA(a1-3)GalNAc4S", "outline": "as §1"}, "[14]": {"target": "Man(a1-2)Man(a1-3)[Man(a1-2)Man(a1-6)[Man(a1-3)]Man(a1-6)]Man(b1-4)GlcNAc(b1-4)GlcNAc", "outline": "as §1"}, "[15]": {"target": "Man(a1-2)Man(a1-3)[Man(a1-3)[Man(a1-6)]Man(a1-6)]Man(b1-4)GlcNAc(b1-4)GlcNAc", "outline": "as §1"}, "[16]": {"target": "Man(a1-3)[Man(a1-6)]Man(a1-6)[Man(a1-3)]Man", "outline": "as §1"}, "[17]": {"target": "Neu4Ac5Ac(a2-3)Gal(b1-4)Glc", "outline": "as §1"}, "[18]": {"target": "Neu5Ac(a2-3)Gal(b1-4)[Fuc(a1-3)]GlcNAc6S(b1-3)Gal(b1-4)Glc", "outline": "as §1"}, "[19]": {"target": "Neu5Ac(a2-6)Gal(b1-3)GlcNAc(b1-3)[Fuc(a1-3)[Gal(b1-4)]GlcNAc(b1-6)]Gal(b1-4)Glc", "outline": "as §1"}, "[20]": {"target": "Neu5Ac(a2-6)Gal(b1-4)Glc", "outline": "as §1"}, "[21]": {"target": "Neu5Ac(a2-8)Neu5Ac(a2-3)Gal(b1-3)GalNAc(b1-4)[Neu5Ac(a2-3)]Gal(b1-4)Glc", "outline": "as §1"}, "[22]": {"target": "Neu5Ac(a2-8)Neu5Ac(a2-8)Neu5Ac(a2-8)Neu5Ac(a2-8)Neu5Ac", "outline": "as §1"}, "[23]": {"target": "Xyl(a1-6)Glc(b1-4)[Xyl(a1-6)]Glc(b1-4)[Xyl(a1-6)]Glc(b1-4)Glc", "outline": "as §1"}, "[24]": {"target": "Fuc(a1-2)[Gal(a1-3)]Gal(b1-4)GlcNAc", "outline": "as §1"}, "[25]": {"target": "Gal(a1-4)Gal(b1-4)GlcNAc", "outline": "as §1"}, "[26]": {"target": "Gal(b1-3)GalNAc(b1-4)Gal(b1-4)Glc", "outline": "as §1"}, "[27]": {"target": "Gal(b1-3)[Neu5Ac(a2-6)]GalNAc", "outline": "as §1"}, "[28]": {"target": "Gal(b1-4)GlcNAc(b1-3)Gal(b1-4)GlcNAc", "outline": "as §1"}, "[29]": {"target": "Gal3S(b1-4)GlcNAc", "outline": "as §1"}, "[30]": {"target": "GalNAc(a1-3)Gal", "outline": "as §1"}, "[31]": {"target": "GalNAc(b1-3)GalNAc", "outline": "as §1"}, "[32]": {"target": "GlcNAc(b1-3)Gal", "outline": "as §1"}, "[33]": {"target": "Kdn(a2-3)Gal(b1-4)GlcNAc", "outline": "as §1"}, "[34]": {"target": "Man(a1-2)Man(a1-3)[Man(a1-2)Man(a1-6)]Man(a1-6)[Man(a1-3)[Man(a1-6)]Man(a1-6)]Man(b1-4)GlcNAc(b1-4)GlcNAc", "outline": "as §1"}, "[35]": {"target": "Man(a1-2)Man(a1-6)[Man(a1-3)]Man(a1-6)[Man(a1-2)Man(a1-2)Man(a1-3)]Man(b1-4)GlcNAc(b1-4)GlcNAc", "outline": "as §1"}, "[36]": {"target": "Man(a1-3)[Man(a1-6)]Man", "outline": "as §1"}, "[37]": {"target": "Neu5Ac(a2-3)Gal(b1-3)[Neu5Ac(a2-3)Gal(b1-4)]GlcNAc", "outline": "as §1"}, "[38]": {"target": "Neu5Ac(a2-8)Neu5Ac", "outline": "as §1"}, "[39]": {"target": "Neu5Ac(a2-8)Neu5Ac(a2-3)[GalNAc(b1-4)]Gal(b1-4)Glc", "outline": "as §1"}, "[40]": {"target": "Neu5Gc(a2-3)Gal(b1-3)GlcNAc", "outline": "as §1"}},
  "note": "This is one part of a sample in which the strongest signals are shown more often than they occur.",
  "data": [
    {"binder": "B1", "values": [
      {"measurement": "glycan array binding signal (z-score)", "setting": "[1]", "value": -0.424},
      {"measurement": "glycan array binding signal (z-score)", "setting": "[2]", "value": -0.424},
      {"measurement": "glycan array binding signal (z-score)", "setting": "[3]", "value": -0.424},
      {"measurement": "glycan array binding signal (z-score)", "setting": "[4]", "value": -0.424},
      {"measurement": "glycan array binding signal (z-score)", "setting": "[5]", "value": -0.424},
      {"measurement": "glycan array binding signal (z-score)", "setting": "[6]", "value": 0.06},
      {"measurement": "glycan array binding signal (z-score)", "setting": "[7]", "value": 3.29},
      {"measurement": "glycan array binding signal (z-score)", "setting": "[8]", "value": 1.5},
      {"measurement": "glycan array binding signal (z-score)", "setting": "[9]", "value": 3.5},
      {"measurement": "glycan array binding signal (z-score)", "setting": "[10]", "value": -0.424},
      {"measurement": "glycan array binding signal (z-score)", "setting": "[11]", "value": -0.424},
      {"measurement": "glycan array binding signal (z-score)", "setting": "[12]", "value": 1.74},
      {"measurement": "glycan array binding signal (z-score)", "setting": "[13]", "value": 0.136},
      {"measurement": "glycan array binding signal (z-score)", "setting": "[14]", "value": -0.424},
      {"measurement": "glycan array binding signal (z-score)", "setting": "[15]", "value": -0.424},
      {"measurement": "glycan array binding signal (z-score)", "setting": "[16]", "value": 4.16},
      {"measurement": "glycan array binding signal (z-score)", "setting": "[17]", "value": 0.312},
      {"measurement": "glycan array binding signal (z-score)", "setting": "[18]", "value": -0.424},
      {"measurement": "glycan array binding signal (z-score)", "setting": "[19]", "value": -0.424},
      {"measurement": "glycan array binding signal (z-score)", "setting": "[20]", "value": -0.424},
      {"measurement": "glycan array binding signal (z-score)", "setting": "[21]", "value": 9.51},
      {"measurement": "glycan array binding signal (z-score)", "setting": "[22]", "value": 1.77},
      {"measurement": "glycan array binding signal (z-score)", "setting": "[23]", "value": 3.32}
    ]},
    {"binder": "B2", "values": [
      {"measurement": "glycan array binding signal (z-score)", "setting": "[24]", "value": -0.266},
      {"measurement": "glycan array binding signal (z-score)", "setting": "[25]", "value": -0.116},
      {"measurement": "glycan array binding signal (z-score)", "setting": "[26]", "value": -0.487},
      {"measurement": "glycan array binding signal (z-score)", "setting": "[27]", "value": -0.296},
      {"measurement": "glycan array binding signal (z-score)", "setting": "[28]", "value": -0.308},
      {"measurement": "glycan array binding signal (z-score)", "setting": "[29]", "value": 0.268},
      {"measurement": "glycan array binding signal (z-score)", "setting": "[30]", "value": 6.44},
      {"measurement": "glycan array binding signal (z-score)", "setting": "[31]", "value": 0.467},
      {"measurement": "glycan array binding signal (z-score)", "setting": "[32]", "value": -0.069},
      {"measurement": "glycan array binding signal (z-score)", "setting": "[33]", "value": -0.156},
      {"measurement": "glycan array binding signal (z-score)", "setting": "[34]", "value": -0.396},
      {"measurement": "glycan array binding signal (z-score)", "setting": "[35]", "value": -0.395},
      {"measurement": "glycan array binding signal (z-score)", "setting": "[36]", "value": 8.07},
      {"measurement": "glycan array binding signal (z-score)", "setting": "[37]", "value": -0.378},
      {"measurement": "glycan array binding signal (z-score)", "setting": "[38]", "value": 5.86},
      {"measurement": "glycan array binding signal (z-score)", "setting": "[39]", "value": -0.404},
      {"measurement": "glycan array binding signal (z-score)", "setting": "[40]", "value": -0.502}
    ]}
  ]
}
